Compounds with a hit are over-represented: about 3.4% of the library has one in this group of screens.
hcDAF12 agonist = activators of H. contortus DAF-12 nuclear receptor; HEK293 hcDAF-12 lit1-tk-luc reporter, luminescence; 0% DMSO, 100% Δ7-dafachronic acid; activation, % at 6.8 µM; 370,000 compounds, 1.4% hits; AID 652067;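 active = activation above the mean of all tested compounds plus 3 SD, cut at about 5.5% in these data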;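 note: 100% = response to 3 µM Δ7-dafachronic acid high control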
ssDAF12 agonist = activators of S. stercoralis DAF-12 nuclear receptor. HEK293 ssDAF-12/GRIP1 lit1-tk-luc reporter, luminescence; % of 3 µM dafachronic acid response. activation, % at 6.8 µM. 370,000 compounds, 1% hits. AID 652126;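 active = activation above the mean over all tested compounds plus 3 SD, cut at about 0.9% in these data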;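 note: 0% = DMSO-only wells and 100% = 3 µM delta7-dafachronic acid wells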
APP 5'UTR act = APP 5'UTR luciferase reporter activation; 190,000 compounds, 1% hits; SH-SY5Y APP 5'UTR luciferase reporter, luminescence; zero percent = DMSO vehicle wells; AID 1276; activation, % at 2 µM;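 active = activation above a set limit, based on mean plus 3 SD of controls, cut at about 140% in these data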
NF-kB expr up = NF-kB expression increase, human neuronal cells; NF-kB reporter expression; active compounds read high; fold change at 12.5 µM; 190,000 compounds, 1.6% hits; AID 1239; in the data active = fold change above about 3.3
hgDAF12 agonist = agonists of H. glycines DAF-12 nuclear receptor | HEK293 GAL4-hgDAF12 UAS-luciferase reporter, agonist luminescence; normalized to butyrate control | activation, % at 6.8 µM | 370,000 compounds, 1.8% hits | AID 687014;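 active = activation above a cutoff set at the mean of all screened compounds plus 3 SD, cut at about 10% in these data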;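 note: 0% = DMSO wells and 100% = sodium butyrate wells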
hgDAF12 conf = hgDAF-12 agonism, confirmation assay | HEK293 GAL4-hgDAF12 luciferase reporter, agonist mode; percent of butyrate response | activation, % at 6.8 µM | shares compounds with hgDAF12 agonist | 3,300 compounds, 80% hits;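 active = mean activation over triplicate wells above the hit cutoff derived from the earlier primary screen, cut at about 11% in these data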;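 note: 0% = DMSO low control and 100% = 2 mM sodium butyrate high control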
LXRb DAF12 ctr = activates human LXR-beta, counter-screen for DAF-12 agonists; shares compounds with hgDAF12 agonist; 3,300 tested, under 10 active; HEK293 Gal4-LXR luciferase reporter, 24 h; activation, % at 6.8 µM; AID 743051;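 active = mean activation of the triplicate above a set limit carried over from the primary screen, none filed active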
Target sequence (P55055 whole entry, looked up, the tested form may be a part): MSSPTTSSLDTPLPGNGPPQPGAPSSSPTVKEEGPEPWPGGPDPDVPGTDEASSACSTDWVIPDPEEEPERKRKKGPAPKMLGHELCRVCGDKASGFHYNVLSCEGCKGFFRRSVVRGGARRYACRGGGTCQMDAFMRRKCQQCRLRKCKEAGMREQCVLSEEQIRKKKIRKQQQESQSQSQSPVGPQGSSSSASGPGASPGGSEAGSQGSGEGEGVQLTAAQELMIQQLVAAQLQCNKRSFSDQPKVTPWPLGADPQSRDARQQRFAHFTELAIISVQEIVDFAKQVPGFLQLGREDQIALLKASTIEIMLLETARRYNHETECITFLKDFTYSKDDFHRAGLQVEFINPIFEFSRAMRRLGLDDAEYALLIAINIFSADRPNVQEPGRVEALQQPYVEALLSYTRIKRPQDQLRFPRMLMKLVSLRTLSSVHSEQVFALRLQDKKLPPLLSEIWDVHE
Numbers without * were called inactive.

What do the screens show for `CCC[C@H]1[C@@H](NC(=O)c2ccc(N(C)C)cc2)CC[C@@]23CCCN2C(=O)CCC[C@@H]13`?
hcDAF12 agonist: -2; ssDAF12 agonist: -1; hgDAF12 agonist: 4

How did COc1ccccc1CNC(=O)C[C@H]1CC[C@H]2[C@H](COc3ccc(NS(=O)(=O)c4ccc(C)cc4)cc3C(=O)N2C)O1 do in these assays?
hcDAF12 agonist: -1; ssDAF12 agonist: -1; hgDAF12 agonist: -1

Results for COC(=O)C(Cc1c[nH]c2ccccc12)NC(=O)c1cncc(Br)c1 (configuration not stated) ?
hcDAF12 agonist: 5; ssDAF12 agonist: 0; hgDAF12 agonist: 1

How did Cc1ccc(NC(=O)NCC2CC2(Cl)Cl)cc1 (configuration not stated) do in these assays?
hcDAF12 agonist: 4; ssDAF12 agonist: 0; hgDAF12 agonist: 13*; hgDAF12 conf: 10; LXRb DAF12 ctr: 0

How did COc1ccc(S[C@]2(C(=O)N3CCN(C(C)=O)CC3)CC(=O)N(C(=O)C3CC3)[C@@H]2c2ccc(OC)cc2)cc1 do in these assays?
hcDAF12 agonist: -2; ssDAF12 agonist: 0; hgDAF12 agonist: -2

What do the screens show for `CCOCC(=O)Nc1nc2ccccc2s1`?
hcDAF12 agonist: 3; ssDAF12 agonist: 0; APP 5'UTR act: 24; NF-kB expr up: 1.9; hgDAF12 agonist: 10

Results for Cc1nc(C(C)NC(=O)CCc2nnc(CCCc3ccccc3)o2)c(C)s1 (configuration not stated) ?
hcDAF12 agonist: 2; ssDAF12 agonist: 0; APP 5'UTR act: 38; NF-kB expr up: 3.2; hgDAF12 agonist: 13*; hgDAF12 conf: 10; LXRb DAF12 ctr: 0

What do the screens show for `CC(C)[C@H](NC(=O)[C@H](Cc1ccccc1)NC(=O)OC(C)(C)C)C(=O)N1CCC2CCN(S(=O)(=O)c3ccccc3)CC21` (some centres not stated)?
hcDAF12 agonist: 1; ssDAF12 agonist: -1; hgDAF12 agonist: -2

How did CNc1ncc(C(=O)c2ccc(Br)cc2)s1 do in these assays?
hcDAF12 agonist: 2; ssDAF12 agonist: 0; APP 5'UTR act: 94; NF-kB expr up: 3.5*; hgDAF12 agonist: 26*; hgDAF12 conf: 16*; LXRb DAF12 ctr: 1

What do the screens show for `Cc1nc(N2CCN(C(=O)C3CC3)CC2)c2c3c(sc2n1)CC(C)CC3` (configuration not stated)?
hcDAF12 agonist: -3; ssDAF12 agonist: -2; hgDAF12 agonist: -5

What do the screens show for `COC(=O)C[C@H]1CC[C@@H]2[C@H](COc3ccc(NC(=O)c4ccccc4OC)cc3C(=O)N2C)O1`?
hcDAF12 agonist: -2; ssDAF12 agonist: 0; hgDAF12 agonist: 15*; hgDAF12 conf: 0; LXRb DAF12 ctr: 0

What do the screens show for `CCC[C@H]1[C@@H](N)CC[C@@]23CCCN2C(=O)CCC[C@@H]13`?
hcDAF12 agonist: 1; ssDAF12 agonist: -2; hgDAF12 agonist: -3

Results for O=C(Cn1cnc2ccccc2c1=O)N1CCN(C(=O)C2CCCO2)CC1 (configuration not stated) ?
hcDAF12 agonist: 0; ssDAF12 agonist: -1; hgDAF12 agonist: 3

How did Cc1ccc(C(=O)Nc2cc3c(cc2Cl)OCCCO3)cc1 do in these assays?
hcDAF12 agonist: 4; ssDAF12 agonist: 1; APP 5'UTR act: 118; NF-kB expr up: 4.1*; hgDAF12 agonist: 17*; hgDAF12 conf: 13*; LXRb DAF12 ctr: 0

What do the screens show for `CC(C)C[C@H]1COc2cccc(F)c2S(=O)(=O)N1Cc1cn(Cc2ccco2)nn1`?
hcDAF12 agonist: 2; ssDAF12 agonist: -1; hgDAF12 agonist: 4

What do the screens show for `C/C(=N/NC(=O)c1ccccn1)c1ccco1`?
hcDAF12 agonist: 3; ssDAF12 agonist: 1; APP 5'UTR act: 111; NF-kB expr up: 2; hgDAF12 agonist: 13*; hgDAF12 conf: 13*; LXRb DAF12 ctr: 1

How did CCOC(=O)[C@]12CCCC=C1N(Cc1ccc(OC)cc1)C(=O)[C@@H]2CC(=O)N1CCSCC1 do in these assays?
hcDAF12 agonist: -2; ssDAF12 agonist: -1; hgDAF12 agonist: 2

How did Cc1ccc(NC(=O)c2ccc3ncsc3c2)cc1S(=O)(=O)N(C)C do in these assays?
hcDAF12 agonist: 4; ssDAF12 agonist: 0; hgDAF12 agonist: 20*; hgDAF12 conf: 14*; LXRb DAF12 ctr: 1

Results for CC(=O)Nc1sc(N/N=C\c2ccccc2Cl)nc1-c1cccs1 ?
hcDAF12 agonist: 2; ssDAF12 agonist: -1; APP 5'UTR act: 35; NF-kB expr up: 0.37; hgDAF12 agonist: 3

What do the screens show for `Cc1nc(/C=C/c2ccccc2)cc(/C=C/c2ccccc2)n1`?
hcDAF12 agonist: 1; ssDAF12 agonist: -1; APP 5'UTR act: 14; NF-kB expr up: 1.9; hgDAF12 agonist: 2

Results for Cc1cc(/C=C(\C#N)C(=O)Nc2ccccc2F)c(C)[nH]1 ?
hcDAF12 agonist: 5; ssDAF12 agonist: 0; APP 5'UTR act: 147*; NF-kB expr up: 5.5*; hgDAF12 agonist: 17*; hgDAF12 conf: 16*; LXRb DAF12 ctr: 1

How did Cc1cccc(-c2nnc(SCC(=O)c3ccc(F)cc3)n2C)c1 do in these assays?
hcDAF12 agonist: -3; ssDAF12 agonist: -1; hgDAF12 agonist: -1

Results for COC(=O)C[C@H]1CC[C@H]2[C@H](COc3ccc(NC(=O)Cc4cccs4)cc3C(=O)N2C)O1 ?
hcDAF12 agonist: -2; ssDAF12 agonist: 0; hgDAF12 agonist: -1

What do the screens show for `O=C(c1cnsn1)N1CCC(CO)(Cc2cccc(F)c2)CC1`?
hcDAF12 agonist: 3; ssDAF12 agonist: 0; APP 5'UTR act: 56; hgDAF12 agonist: 15*; hgDAF12 conf: 10; LXRb DAF12 ctr: 0

What do the screens show for `O=C(Nc1ccccn1)c1ccc2c(c1)OCO2`?
hcDAF12 agonist: 4; ssDAF12 agonist: 0; APP 5'UTR act: 99; NF-kB expr up: 2.7; hgDAF12 agonist: 22*; hgDAF12 conf: 13*; LXRb DAF12 ctr: 0

Results for C/C(=N\NC(=O)c1cccs1)c1ccc2c(c1)OCO2 ?
hcDAF12 agonist: 5; ssDAF12 agonist: 0; APP 5'UTR act: 29; NF-kB expr up: 2; hgDAF12 agonist: 20*; hgDAF12 conf: 8; LXRb DAF12 ctr: 0

How did NNC(=O)CSc1cccc2cccnc12 do in these assays?
hcDAF12 agonist: -2; ssDAF12 agonist: -1; APP 5'UTR act: 40; NF-kB expr up: 1; hgDAF12 agonist: 4

What do the screens show for `O=C(Nc1cccc(Cl)c1)Nc1ccccc1C(=O)O`?
hcDAF12 agonist: 5; ssDAF12 agonist: -1; hgDAF12 agonist: 14*; hgDAF12 conf: 15*; LXRb DAF12 ctr: 1

Screening data from PubChem BioAssay.
